From PubChem BioAssay AID652115 (Broad Institute, 2013)
Values joined by “and” are separate entries in the source; they are usually repeats but may differ in a detail not shown here. Equal values may be shown once. Out of some 330,000 compounds screened, about 3,800 (1.2%) were called active. Cut-off read from the data, not from the text of the source: active = inhibition above about 15%; inconclusive = no clear call, values can overlap the other calls; inactive = below that. The entries come from a sample that favours actives as a whole. A structure can be active in one record and inactive in another.

Each compound was assayed against NAD-dependent protein deacylase sirtuin-5, mitochondrial (Homo sapiens) (UniProt Q9NXA8) (assay: blockers of sirtuin-5 deacylase activity – biochemical, fluorescence imaging, single point, set 5, primary screen (AID 652115)). Conditions: Purified SirT5, succinyl-peptide AMC, trypsin-coupled fluorescence; at 15 µM; stronger effect = higher value.
NAD-dependent protein deacylase sirtuin-5, mitochondrial (Homo sapiens), sequence (Q9NXA8 whole entry, looked up): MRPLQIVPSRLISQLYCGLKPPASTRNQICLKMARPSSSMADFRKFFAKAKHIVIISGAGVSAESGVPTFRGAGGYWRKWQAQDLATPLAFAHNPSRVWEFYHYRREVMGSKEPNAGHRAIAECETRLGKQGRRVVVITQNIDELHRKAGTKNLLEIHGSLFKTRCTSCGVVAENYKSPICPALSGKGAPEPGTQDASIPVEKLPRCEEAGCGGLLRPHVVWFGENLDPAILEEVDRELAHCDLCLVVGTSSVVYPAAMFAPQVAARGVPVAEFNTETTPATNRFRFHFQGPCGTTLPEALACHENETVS
For `CN(C(=O)CSc1nncc2ccccc12)C1CCCCC1`, the inhibition was 1.3% (inactive).
In the case of `C[C@H](CO)N1C[C@H](C)[C@H](CN(C)CC2CCCCC2)OCCCC[C@H](C)Oc2ccc(NS(=O)(=O)c3ccc(F)cc3)cc2C1=O`, the inhibition is reported as 13.2% (inactive).
With `CCNC(=O)C[C@H]1CC[C@@H]2[C@H](COC[C@H](O)CN2S(=O)(=O)c2ccc(Oc3ccccc3)cc2)O1` the inhibition was -0.497% (inactive).
In the case of `O=C(C[C@@H]1CC[C@H]2[C@@H](COC[C@@H](O)CN2Cc2nccs2)O1)NCc1ccc(-c2ccccc2)cc1`, the inhibition is reported as 3.03% (inactive).
For `C[C@@H]1CCCCO[C@H](CN(C)S(=O)(=O)c2cn(C)cn2)[C@@H](C)CN([C@@H](C)CO)C(=O)c2cc(NC(=O)c3ccncc3)ccc2O1`, the inhibition was 0.794% (inactive).
In the case of `O=C(CCN1C(=O)C2C3C=CC(C3)C2C1=O)Oc1ccc2ccccc2c1` (stereo not drawn), the inhibition is reported as 19.8% (active).
In the case of `C[C@@H]1CN([C@H](C)CO)S(=O)(=O)c2ccc(/C=C/c3ccccc3)cc2O[C@@H]1CN(C)Cc1ccccc1`, the inhibition is reported as 23.2% (active).
With `Oc1cccc2cc(-c3ccncc3)cnc12` the inhibition was -0.877% (inactive).
For `O=C(c1cccnc1)N1CC(=O)N2[C@H](C1)[C@H](c1ccc(-c3ccccc3F)cc1)[C@@H]2CO`, the inhibition was -2.3% (inactive).
For `O=C(Cc1ccccn1)N1CC(=O)N2[C@H](CO)[C@@H](c3ccc(C#CC4CCCC4)cc3)[C@H]2C1`, the inhibition was 1.82% (inactive).
For `COc1cccc(/C=C2\SC(=S)N(CCCC(=O)N3CCOCC3)C2=O)c1`, the inhibition was -0.302% (inactive).
With `C=C(C)COc1ccc(-c2nc(N)ncc2-c2ccccc2OC)c(O)c1` the inhibition was -0.166% (inactive).
With `N#CC(C#N)=CN=c1ccn(Cc2ccc(Cl)cc2Cl)cc1` the inhibition was 16.1% (active).
For `C[C@H](CO)N1C[C@H](C)[C@H](CN(C)Cc2ccc(C(=O)Nc3ccccc3N)cc2)Oc2c(NC(=O)Nc3ccccc3)cccc2C1=O`, the inhibition was -0.83% (inactive).
With `COc1cccc(S(=O)(=O)N(C)C[C@H]2Oc3cc(C#CCN(C)C)ccc3S(=O)(=O)N([C@H](C)CO)C[C@H]2C)c1` the inhibition was 2.32% (inactive).
With `O=C(C[C@@H]1CC[C@H](NC(=O)NC2CCCCC2)[C@H](CO)O1)NCc1ccc(F)cc1` the inhibition was 2.17% (inactive).
`O=C(Cn1ncc2c3ccccc3n(Cc3ccccc3)c2c1=O)NCCCN1CCOCC1` was tested, and the inhibition was 0.065% (inactive).
With `N#Cc1ccc(-c2ccc(C3[C@@H]4CN(S(=O)(=O)c5ccccc5F)C[C@H]3N4)cc2)cc1` (stereo partly drawn) the inhibition was -1.48% (inactive) and -0.825% (inactive).
For `COCC(=O)N1C[C@@H](C)[C@H](OC)CN(C)C(=O)c2cc(NC(=O)c3cc(C)on3)ccc2OC[C@@H]1C`, the inhibition was -4.63% (inactive).
With `C[C@@H]1CCCCO[C@H](CN(C)Cc2ccc(C(F)(F)F)cc2)[C@@H](C)CN([C@@H](C)CO)C(=O)c2cc(NC(=O)c3ccncc3)ccc2O1` the inhibition was 15.9% (active).
With `O=C(C[C@@H]1CC[C@H](NC(=O)C2CCOCC2)[C@@H](CO)O1)Nc1ccccc1` the inhibition was -0.611% (inactive).
In the case of `COC(=O)C(CC#Cc1ccc2c(c1)[C@]1(C(=O)N2)[C@H](c2ccccc2OCCO)N2[C@H](c3ccccc3)[C@H](c3ccccc3)OC(=O)[C@H]2[C@@H]1C(N)=O)C(=O)OC`, the inhibition is reported as 19.5% (active).
For `CN1c2ccc(-c3ccccc3)cc2[C@@H]2[C@@H](CCN2C(=O)c2ccccc2)[C@H]1CO`, the inhibition was 6.95% (inactive).
In the case of `COc1ccc(NC(=O)Nc2ccc3c(c2)C(=O)N([C@H](C)CO)C[C@@H](C)[C@H](CN(C)CC2CCCCC2)OCCCC[C@@H](C)O3)cc1`, the inhibition is reported as -2.57% (inactive).
In the case of `COc1cccc(S(=O)(=O)N2C[C@@H]3N[C@H](C2)C3c2ccc(-c3cccc(C(=O)N(C)C)c3)cc2)c1` (stereo partly drawn), the inhibition is reported as 1.44% (inactive) and 6.3% (inactive).
In the case of `CN(C)CCCCCN(C)Cc1cc2ccccc2o1`, the inhibition is reported as 36.8% (active).
With `C[C@@H]1CCCCO[C@H](CN(C)Cc2ccc(Cl)c(Cl)c2)[C@H](C)CN([C@@H](C)CO)C(=O)c2cc(NC(=O)CCC(F)(F)F)ccc2O1` the inhibition was 11% (inactive).
In the case of `Cc1nc(N2[C@H](CO)[C@H](c3ccccc3)[C@H]2CNCC2CCCCC2)sc1C`, the inhibition is reported as 5.49% (inactive).
With `COc1cccc(S(=O)(=O)N[C@@H]2C=C[C@H](CC(=O)NC3CCC3)O[C@@H]2CO)c1` the inhibition was -3.76% (inactive).
For `CCC(=O)Nc1ccc2c(c1)C(=O)N(C)C[C@@H](OC)[C@H](C)CN(Cc1ccccc1C(=O)O)[C@@H](C)CO2`, the inhibition was 2.25% (inactive).
For `O=C(N[C@H]1C=C[C@@H](CC(=O)N2CCN(c3ccccc3)CC2)O[C@@H]1CO)c1ccncc1`, the inhibition was -0.959% (inactive).
`COc1cccc(NC(=O)CN(C)CC(=O)Nc2ccc3c(c2)CCC3)c1` was tested, and the inhibition was 2.3% (inactive).
`COc1ccc(NC(=O)Nc2ccc3c(c2)CC(=O)N([C@@H](C)CO)C[C@H](C)[C@@H](CN(C)Cc2ccc4c(c2)OCO4)O3)cc1` was tested, and the inhibition was 3.53% (inactive).
`CO[C@@H]1CN(C)C(=O)c2cc(NS(C)(=O)=O)ccc2OC[C@H](C)N(C(=O)C2CC2)C[C@@H]1C` was tested, and the inhibition was 1.74% (inactive).
For `COc1cccc(-c2ccc3n(c2=O)C[C@@H]2[C@@H](CO)[C@H](C(=O)N4CCCCC4)N[C@H]32)c1`, the inhibition was -26.1% (inactive).
`COc1ccccc1S(=O)(=O)N1C[C@@H]2N[C@H](C1)C2c1ccc(-c2cccc(C)c2)cc1` (stereo partly drawn) was tested, and the inhibition was 1.28% (inactive) and 16.2% (active).
`COCC(=O)Nc1ccc2c(c1)OC[C@@H](C)N(C(=O)c1cnccn1)C[C@H](C)[C@H](OC)CN(C)C2=O` was tested, and the inhibition was -3.74% (inactive).
In the case of `CCOC(=O)c1c(-c2ccccc2)oc2cc(Br)c(O)cc12`, the inhibition is reported as 0.164% (inactive).
With `C[C@@H]1CN([C@H](C)CO)S(=O)(=O)c2ccc(-c3cccc(F)c3)cc2O[C@H]1CN(C)S(=O)(=O)c1ccc(F)cc1` the inhibition was 16.1% (active).
`CC(=O)Nc1ccc2c3c(ccc([N+](=O)[O-])c13)CC2` was tested, and the inhibition was -1.7% (inactive).
`C[C@@H]1CN([C@H](C)CO)C(=O)c2cccc(NS(=O)(=O)c3ccc(F)cc3)c2O[C@@H]1CN(C)S(=O)(=O)c1ccccc1` was tested, and the inhibition was 3.68% (inactive).
With `COc1cccc(/C=C2/SC(=S)N(CC(=O)NC3C=CS(=O)(=O)C3)C2=O)c1` (stereo not drawn) the inhibition was 7.07% (inactive).
For `C[C@@H]1CCCCO[C@@H](CN(C)S(C)(=O)=O)[C@H](C)CN([C@@H](C)CO)C(=O)c2cc(NS(=O)(=O)c3ccc(F)cc3)ccc2O1`, the inhibition was 1.65% (inactive).
In the case of `C[C@@H]1CN([C@@H](C)CO)S(=O)(=O)c2ccc(C#CCC3CCCC3)cc2O[C@@H]1CN(C)C`, the inhibition is reported as 2.36% (inactive).
`O=C(NC(c1ccc(-c2ccccc2)cc1)c1cnccn1)C1CCN(CCOc2ccc(Cl)cc2Cl)CC1` (stereo not drawn) was tested, and the inhibition was -0.795% (inactive).
For `C[C@H]1CN([C@@H](C)CO)C(=O)Cc2cc(NC(=O)Cn3cnnn3)ccc2O[C@@H]1CN(C)Cc1ccc(-c2ccccc2)cc1`, the inhibition was 4.01% (inactive).
With `CN1c2ccc(-c3ccccc3)cc2[C@H]2[C@H](CCN2C(=O)Cc2ccccn2)[C@H]1CO` the inhibition was 21.9% (active).
With `Cc1cccc(-c2ccc(C3[C@@H]4CN(C(=O)Nc5ccc(C(F)(F)F)cc5)C[C@H]3N4)cc2)c1` (stereo partly drawn) the inhibition was 7.01% (inactive) and 16.1% (active).
For `C[C@@H]1CN([C@@H](C)CO)C(=O)Cc2cc(NC(=O)Nc3ccc4c(c3)OCO4)ccc2O[C@@H]1CN(C)CC1CCCCC1`, the inhibition was 18.8% (active).
With `N#Cc1ccc(-c2ccc([C@@H]3[C@H]4CNC[C@@H]3N4Cc3cc(F)ccc3F)cc2)cc1` the inhibition was -3.56% (inactive).
For `CCNC(=O)C[C@@H]1CC[C@H]2[C@@H](COC[C@@H](O)CN2C(=O)c2cc(Cl)cc(Cl)c2)O1`, the inhibition was -2.11% (inactive).
`O=C(C[C@@H]1C[C@H]2c3cc(NC(=O)C4CCC4)ccc3O[C@H]2[C@@H](CO)O1)NCc1ccc2c(c1)OCO2` was tested, and the inhibition was 5.03% (inactive).
For `COCC(=O)N[C@@H]1C[C@@H]2O[C@@H](CO)CC[C@@H]2O[C@@H]1CCc1ccc(-c2ccccc2)cc1`, the inhibition was -3.27% (inactive).
In the case of `CCOc1ccc(/C=C2\SC(=S)N(NC(=O)c3ccncc3)C2=O)cc1OC`, the inhibition is reported as -1.31% (inactive).
In the case of `Cn1cnc(CCNC(=O)C[C@@H]2CC[C@H]3[C@@H](COC[C@@H](O)CN3C(=O)Nc3ccc(Cl)cc3)O2)c1`, the inhibition is reported as -1.27% (inactive).
In the case of `CN1c2ccc(Br)cc2[C@@H]2[C@@H](CCN2C(=O)Cc2ccccc2)[C@@H]1CO`, the inhibition is reported as 0.309% (inactive).
For `Cc1cc(=O)[nH]c(N/N=C/c2ccc3c(c2)OCCO3)n1`, the inhibition was 2.57% (inactive).
With `Cn1cnc(S(=O)(=O)N2C[C@H](O)COC[C@@H]3O[C@H](CC(=O)NC4Cc5ccccc5C4)CC[C@H]32)c1` the inhibition was 1.91% (inactive).
In the case of `COc1ccc(C(=O)OCC(=O)c2ccc(C)c(S(=O)(=O)N3CCOCC3)c2)cc1OC`, the inhibition is reported as 25.2% (active).
With `COc1ccccc1NC(=O)N(C)C[C@H]1Oc2cc(Br)ccc2S(=O)(=O)N([C@H](C)CO)C[C@@H]1C` the inhibition was -3.29% (inactive) and -0.792% (inactive).
In the case of `O=C(OCC(=O)N1CCOCC1)c1ccc2ccccc2c1`, the inhibition is reported as -8.77% (inactive).
`O=C(Nc1ccc(C(F)(F)F)cc1)N[C@@H]1CC[C@H](CCNC(=O)c2ccccc2F)O[C@@H]1CO` was tested, and the inhibition was 0.363% (inactive).
In the case of `C[C@@H]1CN([C@H](C)CO)C(=O)c2cc(C#CC3CCCC3)cnc2O[C@H]1CN(C)S(C)(=O)=O`, the inhibition is reported as -4.07% (inactive).
In the case of `COc1ccc2c3c([nH]c2c1)[C@@H](CO)N(Cc1cccc(F)c1)CC31CN(CC2CC2)C1`, the inhibition is reported as 3.68% (inactive).
With `Cc1cc([N+](=O)[O-])ccc1NS(=O)(=O)c1ccccc1` the inhibition was 4.53% (inactive).
For `CC(C)NC(=O)N[C@H]1CC[C@@H](CCNC(=O)C2CCC2)O[C@@H]1CO`, the inhibition was -0.093% (inactive).
In the case of `O=C(N[C@H]1CC[C@H](CCn2cc(-c3ccccc3F)nn2)O[C@@H]1CO)c1ccc2c(c1)OCO2`, the inhibition is reported as 1.25% (inactive).
`CCCC#Cc1ccc([C@H]2[C@@H](CO)N3CCCCN(S(=O)(=O)Cc4ccccc4)C[C@H]23)cc1` was tested, and the inhibition was 37.3% (active).
